Source: PubChem BioAssay (NCI)
The panel holds about 83,000 compounds, 20% with a hit somewhere; the sample as a whole holds those more often.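 Percent growth is the endpoint: 0 to 100 indicates growth inhibition (40 means 60% inhibition), 0 means no net growth, and negative values indicate cell death.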 Unmarked numbers belong to inactive results. Calls of active or inactive are those of the source. How the source made its calls: active means growth percent below 10; inactive means the rest.

Key:
Assay in all cases: NCI-60 one-dose screen, 48 h (100 = growth as untreated, 0 = no growth, -100 = all killed)
Settings in all cases: 10 µM unless noted
DU-145 prostate = system: DU-145 prostate
K-562 leukemia = system: K-562 leukemia
MALME-3M melanoma = system: MALME-3M melanoma
MDA-MB-231 breast = system: MDA-MB-231 breast
RXF 393 renal = system: RXF 393 renal
SF-268 CNS = system: SF-268 CNS
SF-295 CNS = system: SF-295 CNS
SF-539 CNS = system: SF-539 CNS
UACC-257 melanoma = system: UACC-257 melanoma
M14 melanoma = system: M14 melanoma
HCT-15 colon = system: HCT-15 colon
HT29 colon = system: HT29 colon
SNB-75 CNS = system: SNB-75 CNS
SNB-19 CNS = system: SNB-19 CNS
U251 CNS = system: U251 CNS
PC-3 prostate = system: PC-3 prostate
SK-MEL-5 melanoma = system: SK-MEL-5 melanoma
UACC-62 melanoma = system: UACC-62 melanoma
LOX IMVI melanoma = system: LOX IMVI melanoma
SK-MEL-28 melanoma = system: SK-MEL-28 melanoma

SMILES	growth (DU-145 prostate)	growth (K-562 leukemia)	growth (MALME-3M melanoma)	growth (MDA-MB-231 breast)	growth (RXF 393 renal)	growth (SF-268 CNS)	growth (SF-295 CNS)	growth (SF-539 CNS)	growth (UACC-257 melanoma) [%]	growth (M14 melanoma)	growth (HCT-15 colon)	growth (HT29 colon)	growth (SNB-75 CNS)	growth (SNB-19 CNS)	growth (U251 CNS)	growth (PC-3 prostate)	growth (SK-MEL-5 melanoma)	growth (UACC-62 melanoma)	growth (LOX IMVI melanoma)	growth (SK-MEL-28 melanoma) [%]
c1ccc(-c2nc3sc(C(c4ccccc4)c4ccccc4)nn3c2-c2ccccc2)cc1	99.9%	106%	86.4%	97.8%	109%	92.6%	98.6%	98%	92.2	92%	87.9%	94.9%	85%	109%	102%	78.7%	109%	89%	89.4%	102
O=[N+]([O-])c1cccc2cc(S(=O)(=O)O)ccc12	105%	80.7%	102%	105%	122%	104%	104%	99.4%	91.9	107%	103%	87.5%	118%	106%	94.7%	84%	103%	100%	92.1%	111
COc1ccc(/C(Cl)=N/N=C(\Cl)c2cc(OC)c(OC)c(OC)c2)cc1OC(C)=O	95.3%	97.3%	93.6%	97.8%	101%	95.3%	102%	93.3%	84.6	107%	100%	79.2%	78.7%	92.3%	89.6%	74.8%	94.8%	93.9%	96.7%	110
CNC(=O)NN	103%	109%	93.7%	108%	108%	111%	99.6%	97%	100	98.1%	87.3%	107%	88.3%	105%	95.2%	93.4%	103%	104%	102%	112
O=C(Nc1cccc(-n2ccc3c(NC(=O)c4ccccc4)nccc32)c1)Nc1cc(C(F)(F)F)cc(C(F)(F)F)c1	1.14% (active)	4.23% (active)	26.2%	-10.5% (active)	-19.4% (active)	22.1%	-19.2% (active)	-19.3% (active)	25.2	-43.8% (active)	5.94% (active)	-16.3% (active)	38.7%	20.5%	0.587% (active)	11.1%	-82.1% (active)	11.6%	22.5%	35.4
CCCCCCCCCCCCCCCCCCNCc1ccc(Cl)cc1	-91.3% (active)	-65.7% (active)	-57.6% (active)	-72.9% (active)	-74.4% (active)	-63.5% (active)	-46.8% (active)	-88.1% (active)	38.9	-72.2% (active)	-87.1% (active)	-94.7% (active)	-60.9% (active)	-67.6% (active)	-84.8% (active)	-89.3% (active)	11.8%	-46.7% (active)	-74.6% (active)	27.2
COc1ccc(-n2c(-c3ccc(NC(=O)CCCl)cc3)nnc2-c2cc(OC)c(OC)c(OC)c2)cc1	22.7%	49.8%	71.4%	53.2%	8.38% (active)	78.6%	53.1%	41.5%	52.1	59.5%	41.1%	18.9%	90.9%	52%	34.4%	49.8%	48.2%	48.1%	57.1%	27.8
COC1=C(OC)C(=O)C=CC1=O	114%	7.24% (active)	114%	101%	114%	109%	113%	110%	110	116%	108%	95.4%	110%	108%	107%	92.7%	111%	94.1%	100%	120
CCc1c(C)c2cc3c(c(C)c2oc1=O)OCC(=O)N3	72.5%	82.5%	79%	65.6%	68%	68.3%	71.7%	67.8%	84.3	88.8%	67.2%	64.1%	14.3%	64.3%	62%	80.4%	81.1%	69.6%	65.3%	92.7
O=C(CSc1nnc(-c2cc3c([nH]c4ccccc43)c(-c3cccc(O)c3)n2)n1-c1ccccc1)c1ccccc1	47.8%	21.8%	55.4%	78%	-11.4% (active)	63.1%	16.8%	33.1%	93.3	30%	46.3%	64.9%	45.8%	84.2%	32.9%	40.2%	33.2%	69.8%	11.2%	71.5
CCCCOc1c(N)cccc1C(=O)OCCN(CC)CC	103%	80.4%	100%	99.3%	100%	95.1%	103%	104%	100	99.5%	109%	85.8%	102%	99.9%	96.5%	86.8%	105%	95.2%	102%	112
Nc1nc(-c2cc3c(cc2Cl)NC(=O)/C3=C/c2ccc(Cl)cc2)cs1	64.6%	5.83% (active)	56.2%	2.9% (active)	51.6%	44.7%	60.5%	62.3%	73.5	28.7%	49.6%	35.6%	49.1%	31.2%	21.8%	32.6%	6.5% (active)	36%	12.6%	45.4
O=C1c2ccccc2OC=C(c2ccccc2)N1CCCCNc1ccc(F)cc1	98.9%	68.1%	82.3%	74.9%	97.9%	78.3%	86%	100%	83.6	76.7%	90.3%	76.9%	90.7%	87.3%	81.8%	47.2%	94.3%	76.3%	86.1%	104
O=C(Nc1cccc(-n2ccc3c(NC(=O)c4ccccc4)nccc32)c1)Nc1ccc(Cl)c(C(F)(F)F)c1	-19.3% (active)	3.03% (active)	33.6%	13.7%	-41.7% (active)	8.59% (active)	-6.24% (active)	8.31% (active)	46.2	2.96% (active)	10.6%	-38.9% (active)	54.7%	24.8%	9.27% (active)	20.4%	-35.5% (active)	20.9%	11.8%	44.5
O=C(O)c1ccc2nc(-c3ccc(OCCCCCOc4ccc(-c5nc6ccc(C(=O)O)cc6[nH]5)cc4)cc3)[nH]c2c1	120%	77.6%	173%	105%	-11.8% (active)	156%	123%	108%	78.8	94.1%	74.3%	51.4%	96%	59.6%	96.4%	90%	3.26% (active)	53%	82%	46.9
NS(=O)(=O)c1ccc(-n2nc(-c3ccc(Cl)cc3)ccc2=O)cc1	102%	45.9%	113%	118%	95.6%	96.5%	-4.7% (active)	84.4%	96.6	96.2%	84.5%	104%	86%	86.8%	104%	85.6%	83.1%	61.4%	95.8%	90.3

SMILES	growth (DU-145 prostate)	growth (K-562 leukemia)	growth (MALME-3M melanoma)	growth (MDA-MB-231 breast)	growth (RXF 393 renal)	growth (SF-268 CNS)	growth (SF-295 CNS)	growth (SF-539 CNS)	growth (UACC-257 melanoma) [%]	growth (M14 melanoma)	growth (HCT-15 colon)	growth (HT29 colon)	growth (SNB-75 CNS)	growth (SNB-19 CNS)	growth (U251 CNS)	growth (PC-3 prostate)	growth (SK-MEL-5 melanoma)	growth (UACC-62 melanoma)	growth (LOX IMVI melanoma)	growth (SK-MEL-28 melanoma) [%]
O=C(Nc1cccc(-n2ccc3c(NC(=O)c4ccccc4)ncnc32)c1)Nc1ccc(Cl)c(C(F)(F)F)c1	42.2%	13.6%	46.5%	42.3%	14.6%	38.1%	14.2%	39.1%	36	28.1%	34.1%	26.6%	44.4%	46.5%	31.7%	22.7%	19%	39.5%	24.7%	49.4
COc1cc(NS(=O)(=O)c2ccc(N)cc2)ncn1	118%	92.9%	97.4%	94.7%	112%	109%	102%	112%	106	107%	108%	120%	104%	99.8%	102%	99.8%	103%	99.1%	94.3%	121
Cc1cn(C2CC(N=[N+]=[N-])C(COP(=O)(O)OP(=O)(O)OP(=O)(O)O)O2)c(=O)[nH]c1=O (stereo not given)	114%	83.5%	87.9%	118%	127%	103%	80.7%	114%	108	57.7%	120%	99.8%	85.3%	102%	109%	92.4%	106%	112%	101%	99.1
CC(Cl)(CCl)CS(=O)(=O)c1ccc(Cl)cc1 (stereo not given)	108%	105%	114%	96.5%	93.1%	101%	100%	107%	86.7	104%	105%	103%	103%	101%	94.4%	97.7%	100%	99.8%	101%	117
COc1ccc(CCNC=O)cc1OC	102%	115%	90%	112%	87.9%	104%	103%	91.5%	108	100%	103%	114%	80.7%	92.4%	110%	100%	95.5%	103%	98.1%	106
O=C(Nc1ccc(-n2ccc3c(NC(=O)c4ccccc4)nccc32)cc1)c1ccc(Cl)c(C(F)(F)F)c1	23.6%	-31.6% (active)	57.9%	55.8%	18.4%	28.7%	25.3%	24.1%	58.8	31.5%	-32.9% (active)	-3.9% (active)	60.3%	44.6%	-51.6% (active)	42%	27.1%	40.6%	-28.8% (active)	54.6
CN1CCN(Cn2nc(-c3cc(Cl)cc(Cl)c3Cl)n(/N=C/c3ccc(Cl)cc3)c2=S)CC1	102%	73.9%	101%	83.8%	89.6%	117%	102%	108%	93.6	96%	93.5%	117%	107%	96.6%	93.1%	82.4%	92.3%	90%	90.4%	111
N#Cc1c(N)nc(Cl)c(C#N)c1C(=O)c1ccccc1	52.1%	5.81% (active)	42.3%	26.3%	-2.56% (active)	38.6%	56.1%	15.2%	69.4	35%	18.4%	18.3%	50%	31.2%	30.1%	37.5%	23.1%	36.3%	12%	11.6
COc1ccc(Cl)cc1NC(=O)c1cc2c(n1C)-c1nc(NC(=O)C(C)(C)C)sc1CC2	98.6%	92.2%	106%	91.9%	97.5%	95.5%	87.8%	98.9%	90.9	88.2%	89.4%	79.2%	83.1%	106%	88.4%	71.7%	79.7%	87.7%	93.9%	92.4
O=C(/C=C/c1ccco1)c1cccc(Nc2nc(Nc3ccccc3)nc(Nc3ccccc3)n2)c1	95%	64.4%	110%	67.9%	34.5%	92.9%	61.5%	94.4%	101	92.1%	72%	79.1%	60.2%	92.4%	77.1%	66.4%	81.2%	80.3%	83.5%	95
CCCC(C)(C)COC(=O)c1cccc(N)c1	106%	87%	92%	106%	123%	97.7%	101%	103%	83.3	99.4%	113%	78.5%	94.5%	106%	89.1%	78.1%	102%	96.6%	101%	117
O=C1COc2ccccc2C(=O)N1CCCCN1CCCCC1	93.7%	50%	93.8%	109%	118%	100%	93.9%	102%	102	91.9%	91.3%	73.6%	99.5%	99.4%	88.9%	57.7%	99.1%	91.6%	90.7%	95.6
C=CC(C)(O)CCC1C(=C)CCC2C(C)(C)CCCC12C (stereo not given)	104%	97.9%	101%	112%	108%	94.5%	99.3%	106%	88.1	111%	97.3%	70.1%	91.3%	111%	104%	112%	107%	95.5%	97.2%	101
CC(=O)Oc1ccc(C(OC(C)=O)OC(C)=O)cc1	103%	89.6%	105%	114%	115%	93.3%	99.1%	99.7%	107	99.3%	102%	99.8%	106%	104%	106%	104%	105%	101%	99.2%	107
CC12CCC3C(CCC4CC(O)CCC43C)C1C/C(=C/O)C(=O)O2 (stereo not given)	108%	102%	134%	106%	99.8%	101%	105%	113%	92.6	105%	106%	102%	110%	101%	104%	97.8%	92.9%	100%	101%	112
